ChEMBL document CHEMBL1961873, “Compounds: GSK PKIS; Assays: Nanosyn kinase panel” (2012)

Columns and labels:
[1] = molecular target: Casein kinase I isoform gamma-2 (Homo sapiens) (UniProt P78368); details: at 1 µM
[2] = molecular target: Casein kinase I isoform gamma-3 (Homo sapiens) (UniProt Q9Y6M4); details: at 0.1 µM
[3] = molecular target: Casein kinase I isoform gamma-3 (Homo sapiens) (UniProt Q9Y6M4); details: at 1 µM
[4] = molecular target: Cyclin-dependent kinase 1 (Homo sapiens) (UniProt P06493); details: at 0.1 µM
Sequence of Cyclin-dependent kinase 1 (Homo sapiens) (P06493 whole entry, looked up): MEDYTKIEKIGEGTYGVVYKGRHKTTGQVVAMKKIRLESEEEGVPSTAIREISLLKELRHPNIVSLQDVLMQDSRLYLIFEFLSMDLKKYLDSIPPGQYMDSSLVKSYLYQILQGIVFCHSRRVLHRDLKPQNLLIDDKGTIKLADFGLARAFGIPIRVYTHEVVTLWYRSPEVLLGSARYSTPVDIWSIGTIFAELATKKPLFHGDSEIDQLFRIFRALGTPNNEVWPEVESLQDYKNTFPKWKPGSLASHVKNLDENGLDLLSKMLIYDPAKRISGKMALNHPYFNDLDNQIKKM

[5] = molecular target: Cyclin-dependent kinase 1 (Homo sapiens) (UniProt P06493); details: at 1 µM
[6] = molecular target: Cyclin-dependent kinase 2 (Homo sapiens) (UniProt P24941); details: at 0.1 µM
[7] = molecular target: Cyclin-dependent kinase 2 (Homo sapiens) (UniProt P24941); details: at 1 µM
[8] = molecular target: Cyclin-dependent kinase 2 (Homo sapiens) (UniProt P24941); details: at 0.1 µM; remark: listed apart in the source
[9] = molecular target: Cyclin-dependent kinase 2 (Homo sapiens) (UniProt P24941); details: at 1 µM; remark: listed apart in the source
[10] = molecular target: T1, CDK3/Cyclin E (Homo sapiens) (UniProt P24864+Q00526); details: at 0.1 µM
T1 sequence (P24864 whole entry, looked up): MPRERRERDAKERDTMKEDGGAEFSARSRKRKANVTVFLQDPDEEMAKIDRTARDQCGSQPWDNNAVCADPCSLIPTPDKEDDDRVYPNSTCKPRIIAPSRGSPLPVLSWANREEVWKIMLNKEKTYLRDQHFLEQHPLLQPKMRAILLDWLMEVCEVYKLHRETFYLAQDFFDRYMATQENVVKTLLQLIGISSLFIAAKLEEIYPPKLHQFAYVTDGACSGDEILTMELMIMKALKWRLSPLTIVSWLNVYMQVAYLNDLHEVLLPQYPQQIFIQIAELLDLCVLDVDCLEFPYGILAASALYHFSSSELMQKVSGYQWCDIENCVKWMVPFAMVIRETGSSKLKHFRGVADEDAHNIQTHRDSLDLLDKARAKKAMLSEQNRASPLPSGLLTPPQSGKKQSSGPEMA
T1 sequence (Q00526 whole entry, looked up): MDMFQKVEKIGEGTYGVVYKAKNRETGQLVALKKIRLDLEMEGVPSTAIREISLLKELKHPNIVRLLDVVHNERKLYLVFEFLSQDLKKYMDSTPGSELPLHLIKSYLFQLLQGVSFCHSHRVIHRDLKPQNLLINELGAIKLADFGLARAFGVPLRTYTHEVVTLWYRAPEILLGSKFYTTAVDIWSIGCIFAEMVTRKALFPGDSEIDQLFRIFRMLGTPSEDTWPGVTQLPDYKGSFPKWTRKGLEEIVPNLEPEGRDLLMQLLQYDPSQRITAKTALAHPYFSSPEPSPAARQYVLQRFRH

[11] = molecular target: T1, CDK3/Cyclin E (Homo sapiens); details: at 1 µM
[12] = molecular target: Cyclin-dependent kinase 4 (Homo sapiens) (UniProt P11802); details: at 0.1 µM
Sequence of Cyclin-dependent kinase 4 (Homo sapiens) (P11802 whole entry): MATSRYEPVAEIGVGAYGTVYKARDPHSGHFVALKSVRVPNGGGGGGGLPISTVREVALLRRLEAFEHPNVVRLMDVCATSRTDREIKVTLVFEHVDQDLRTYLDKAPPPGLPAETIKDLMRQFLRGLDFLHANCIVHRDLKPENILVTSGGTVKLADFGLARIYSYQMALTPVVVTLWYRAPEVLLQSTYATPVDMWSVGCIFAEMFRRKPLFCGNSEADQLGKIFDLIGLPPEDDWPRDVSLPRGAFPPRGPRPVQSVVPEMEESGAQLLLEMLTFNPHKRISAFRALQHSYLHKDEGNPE

[13] = molecular target: Cyclin-dependent kinase 4 (Homo sapiens) (UniProt P11802); details: at 1 µM
[14] = molecular target: Cyclin-dependent kinase 5 (Homo sapiens) (UniProt Q00535); details: at 0.1 µM
Sequence of Cyclin-dependent kinase 5 (Homo sapiens) (Q00535 whole entry, looked up): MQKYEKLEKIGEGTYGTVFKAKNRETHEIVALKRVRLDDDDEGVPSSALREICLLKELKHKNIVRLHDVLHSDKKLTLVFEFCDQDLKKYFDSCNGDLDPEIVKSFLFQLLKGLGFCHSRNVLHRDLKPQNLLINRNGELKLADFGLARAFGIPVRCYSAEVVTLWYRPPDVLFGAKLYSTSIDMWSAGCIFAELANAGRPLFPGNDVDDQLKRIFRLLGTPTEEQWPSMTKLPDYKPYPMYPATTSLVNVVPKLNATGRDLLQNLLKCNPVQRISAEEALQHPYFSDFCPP

[15] = molecular target: Cyclin-dependent kinase 5 (Homo sapiens) (UniProt Q00535); details: at 1 µM
[16] = molecular target: Cyclin-dependent kinase 6 (Homo sapiens) (UniProt Q00534); details: at 0.1 µM
Sequence of Cyclin-dependent kinase 6 (Homo sapiens) (Q00534 whole entry): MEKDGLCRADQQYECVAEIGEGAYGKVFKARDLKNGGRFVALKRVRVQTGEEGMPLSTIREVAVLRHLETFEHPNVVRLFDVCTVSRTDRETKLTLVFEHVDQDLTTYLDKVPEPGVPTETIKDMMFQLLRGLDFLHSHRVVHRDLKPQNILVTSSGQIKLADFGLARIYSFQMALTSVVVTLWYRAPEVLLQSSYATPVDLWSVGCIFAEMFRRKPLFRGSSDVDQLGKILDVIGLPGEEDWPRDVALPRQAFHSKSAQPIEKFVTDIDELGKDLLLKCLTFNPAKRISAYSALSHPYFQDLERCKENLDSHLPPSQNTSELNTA

[17] = molecular target: Cyclin-dependent kinase 6 (Homo sapiens) (UniProt Q00534); details: at 1 µM
[18] = molecular target: Dual specificity protein kinase CLK2 (Homo sapiens) (UniProt P49760); details: at 0.1 µM
Sequence of Dual specificity protein kinase CLK2 (Homo sapiens) (P49760 whole entry, looked up): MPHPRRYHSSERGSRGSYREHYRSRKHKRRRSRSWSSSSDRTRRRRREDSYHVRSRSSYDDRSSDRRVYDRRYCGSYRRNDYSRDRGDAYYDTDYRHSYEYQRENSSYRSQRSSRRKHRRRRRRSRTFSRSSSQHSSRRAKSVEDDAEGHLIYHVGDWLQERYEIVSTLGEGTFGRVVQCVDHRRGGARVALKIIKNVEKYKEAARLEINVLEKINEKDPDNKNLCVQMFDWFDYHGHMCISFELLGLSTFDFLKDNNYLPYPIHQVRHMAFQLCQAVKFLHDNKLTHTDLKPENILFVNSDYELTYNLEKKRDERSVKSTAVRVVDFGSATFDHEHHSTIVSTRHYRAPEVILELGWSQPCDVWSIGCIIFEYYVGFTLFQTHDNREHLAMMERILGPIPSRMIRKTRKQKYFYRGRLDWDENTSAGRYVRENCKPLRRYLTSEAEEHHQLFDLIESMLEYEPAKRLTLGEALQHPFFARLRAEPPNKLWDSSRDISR

[19] = molecular target: Dual specificity protein kinase CLK2 (Homo sapiens) (UniProt P49760); details: at 1 µM
[20] = molecular target: Dual specificity protein kinase CLK3 (Homo sapiens) (UniProt P49761); details: at 0.1 µM
Sequence of Dual specificity protein kinase CLK3 (Homo sapiens) (P49761 whole entry, looked up): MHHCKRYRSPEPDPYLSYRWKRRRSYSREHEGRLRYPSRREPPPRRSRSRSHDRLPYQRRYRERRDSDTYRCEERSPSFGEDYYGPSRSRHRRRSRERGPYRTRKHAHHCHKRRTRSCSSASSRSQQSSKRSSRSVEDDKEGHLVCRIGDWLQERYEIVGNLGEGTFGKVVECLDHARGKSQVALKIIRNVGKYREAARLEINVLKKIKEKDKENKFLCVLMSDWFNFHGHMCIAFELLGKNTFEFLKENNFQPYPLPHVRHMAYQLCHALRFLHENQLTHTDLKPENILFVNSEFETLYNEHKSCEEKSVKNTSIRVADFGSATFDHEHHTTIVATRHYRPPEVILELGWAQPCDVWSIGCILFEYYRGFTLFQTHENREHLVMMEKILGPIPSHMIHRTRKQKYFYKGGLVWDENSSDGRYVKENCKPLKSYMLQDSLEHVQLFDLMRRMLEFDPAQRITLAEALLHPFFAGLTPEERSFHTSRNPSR

Sequence of Casein kinase I isoform gamma-2 (Homo sapiens) (P78368 whole entry, looked up, canonical isoform): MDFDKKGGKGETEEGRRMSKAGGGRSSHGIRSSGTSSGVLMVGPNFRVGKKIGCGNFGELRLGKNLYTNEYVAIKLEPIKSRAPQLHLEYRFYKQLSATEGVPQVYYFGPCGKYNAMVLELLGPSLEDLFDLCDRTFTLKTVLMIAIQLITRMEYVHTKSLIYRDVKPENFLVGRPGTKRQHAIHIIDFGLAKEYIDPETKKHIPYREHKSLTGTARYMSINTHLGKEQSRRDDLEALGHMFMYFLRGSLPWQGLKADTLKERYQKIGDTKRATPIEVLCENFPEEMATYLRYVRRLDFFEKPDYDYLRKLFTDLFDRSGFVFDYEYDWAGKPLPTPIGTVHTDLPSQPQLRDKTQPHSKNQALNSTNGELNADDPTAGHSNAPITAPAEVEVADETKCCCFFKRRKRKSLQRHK
Sequence of Casein kinase I isoform gamma-3 (Homo sapiens) (Q9Y6M4 whole entry, looked up, canonical isoform): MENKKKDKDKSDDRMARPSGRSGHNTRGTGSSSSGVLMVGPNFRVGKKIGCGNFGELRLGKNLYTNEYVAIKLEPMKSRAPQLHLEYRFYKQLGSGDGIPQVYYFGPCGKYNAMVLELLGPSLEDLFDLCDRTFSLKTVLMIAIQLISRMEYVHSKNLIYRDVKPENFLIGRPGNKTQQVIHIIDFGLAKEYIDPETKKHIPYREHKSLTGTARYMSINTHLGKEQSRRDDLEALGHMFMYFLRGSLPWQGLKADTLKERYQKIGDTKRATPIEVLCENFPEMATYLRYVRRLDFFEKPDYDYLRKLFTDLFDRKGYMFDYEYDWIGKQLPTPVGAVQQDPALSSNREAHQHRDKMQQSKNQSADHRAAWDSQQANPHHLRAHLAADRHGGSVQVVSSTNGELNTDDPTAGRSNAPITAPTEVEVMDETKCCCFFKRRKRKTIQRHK

| SMILES | inhibition [1] | inhibition [2] | inhibition [3] | inhibition [4] | inhibition [5] | inhibition [6] | inhibition [7] | inhibition [8] | inhibition [9] | inhibition [10] | inhibition [11] | inhibition [12] | inhibition [13] | inhibition [14] | inhibition [15] | inhibition [16] | inhibition [17] | inhibition [18] | inhibition [19] | inhibition [20] |
| --- | --- | --- | --- | --- | --- | --- | --- | --- | --- | --- | --- | --- | --- | --- | --- | --- | --- | --- | --- | --- |
| CNC(=O)c1cncc(/C=C/c2c(C)cccc2C)c1 | -0.99% | -1.38% | -0.55% | -3.38% | 1.17% | -3.98% | 4.82% | -1.1% | -2.25% | -0.48% | -0.8% | -2.46% | -1.6% | -2.99% | -1.16% | 3.56% | 0.79% | 0.58% | -1.19% | -2% |
| C#Cc1cccc(Nc2ncnc3ccc(OCCCCNCCS(C)(=O)=O)cc23)c1 | 1.61% | -0.3% | 0.33% | -2.94% | -2.94% | -1.15% | -0.68% | 0.97% | 1.11% | 3.19% | -3.02% | -1.23% | 0.97% | -2.73% | -2.83% | -4.26% | 0.21% | 1.01% | 1.36% | -1.3% |
| O=C1Nc2ccc(I)cc2C1=Cc1cc(Br)c(O)c(Br)c1 | 6.34% | 3.79% | 3.16% | 2.76% | 1.43% | 4.61% | 3.86% | 1.77% | 3.35% | -4.12% | -2.28% | 4.82% | 6.47% | 0.5% | 0.26% | -0.1% | 0.92% | 1.63% | 4.77% | -0.91% |
| COc1ccc2ncn(-c3cc(O[C@H](C)c4ccccc4Cl)c(C(N)=O)s3)c2c1 | 0.41% | -0.98% | -2.81% | -3.45% | -2.45% | -2.63% | -1.27% | -1.28% | 1.93% | -2.44% | -2.98% | -2.27% | -0.19% | -3.87% | -2.17% | -3.71% | -2.1% | 0.43% | 0.2% | -2.29% |
| COc1cccc(-n2cnc3c(N/N=C/c4ccncc4)ncnc32)c1 | -5.36% | -3.39% | -3.3% | -3.5% | 0.55% | -3.99% | 8.02% | -3.22% | -2.32% | -0.66% | 0.9% | -6.94% | -4.27% | -3.69% | -0.49% | -0.76% | -8.82% | 3.04% | 5.72% | -3.93% |
| Clc1ccc(CNc2nccc(-c3cnn4ncccc34)n2)cc1 | 12% | -0.98% | 12.9% | 7.01% | 36.3% | 4.06% | 17.6% | 4.31% | 21.5% | 3.02% | 17.3% | 3.89% | 20.1% | 7.08% | 36.9% | 13.8% | 11% | 7.28% | 43.6% | 1.27% |
| Fc1ccc(-c2ncn(C3CCNCC3)c2-c2ccnc(Oc3ccc(Oc4ccccc4)cc3)n2)cc1 | 14.6% | 7.8% | 26.3% | 1.88% | 2.92% | 3.49% | 4.28% | 2.95% | 4.3% | -3.73% | -1.29% | 4.1% | 3.52% | 0.97% | 1.86% | -6.79% | -6.24% | 2.06% | 4.62% | 0.9% |
| O=C(Nc1n[nH]c2cc(-c3cc(F)ccc3F)ccc12)C1CC1 | 3.38% | 1.27% | 2.99% | 1.12% | 7.47% | 2.01% | 17.3% | 2.48% | 11.6% | 2.32% | 5.19% | 1.96% | 8.77% | 0.68% | 5.38% | 4.69% | 39.6% | -0.48% | 1.29% | 0.11% |
| COc1cc(Nc2ncc3c(C)nc(-c4cccc(Oc5ccccc5)c4)n3n2)cc(OC)c1OC | 3.44% | 1.22% | 5.12% | -0.4% | 0.45% | 2.04% | 2.37% | 0.75% | 3.13% | 0.34% | 3.12% | 0.68% | 1.99% | 0.07% | 1.06% | 2.92% | 3.25% | 0.86% | 3.28% | 0.71% |
| c1ccc(Oc2ccc(Nc3ncc(-c4ccccc4)o3)cc2)cc1 | 2.07% | -0.2% | 1.13% | 0.18% | 1.13% | 0.43% | 1.24% | 0.94% | 3.16% | 0.29% | -2.54% | 1.05% | 1.2% | 0.52% | 1.6% | 1.34% | 3.56% | -0.16% | -0.28% | 0.6% |
| COc1cc2ncn(-c3cc(OCc4cccs4)c(C(N)=O)s3)c2cc1OC | -1.86% | -0.97% | -0.06% | -2.79% | -0.17% | -2.8% | 6.63% | -0.55% | 4.77% | 1.28% | 2.15% | -2.57% | -2.26% | -2.83% | -2.03% | -5.45% | -6.37% | 2.46% | 6.46% | -1.61% |
| NS(=O)(=O)c1ccc(N/N=C2\C(=O)Nc3ccc(C(=O)NCCCn4ccnc4)cc32)cc1 | 9.42% | 5.52% | 12.9% | 20.5% | 66.7% | 97.4% | 97.9% | 65% | 82.4% | 27.8% | 88.6% | 16.6% | 57.1% | 33.8% | 72.8% | 10% | 57.2% | 15.6% | 66.1% | 1.77% |
| NC(=O)Cc1ccccc1Oc1nccc(-c2c(-c3ccc(F)cc3)ncn2C2CCNCC2)n1 | 10.5% | 3.98% | 8.65% | -0.31% | -0.43% | 1.15% | 2% | 1.82% | 2.1% | 2.95% | -1.4% | 0.31% | 0.75% | 0.66% | 0.67% | -4.52% | 0.67% | 1.69% | 2.11% | 1.44% |
| CN(c1ccc(NC(=O)Nc2c(Cl)cccc2Cl)cc1)c1ccnc(Nc2cccc(CS(C)(=O)=O)c2)n1 | 0.63% | 1.67% | -1.25% | 0.58% | 3.72% | 3.62% | 12.2% | -0.54% | 2.62% | 0.7% | -0.7% | -0.86% | -0.25% | 0.43% | 1.99% | 3.57% | -0.75% | 3.63% | 5.49% | -0.2% |
| CN1CCN(CCCNc2nc3ccc(Oc4ccc(NC(=O)Nc5cc(C(F)(F)F)ccc5F)cc4)cc3[nH]2)CC1 | -2.41% | -3.59% | -4.66% | -2.5% | -3.79% | -3.51% | 5.29% | -2.32% | -2.03% | 0.7% | 2.2% | -3.04% | -2.88% | -2.74% | -3.46% | -4.09% | -1.64% | 2.17% | 1.41% | -3.87% |
